A selection: hits, their analogues and other compounds. The true share with any hit is near 0.45%.
NR5A2 inv ag: LRH-1 (NR5A2) inverse agonists, primary screen, cell-based, luminescence, HEK293T, StAR-luciferase reporter | actives 0.13% (n = 360,000) | LRH-1 transfected, 24 h | Nuclear receptor subfamily 5 group A member 2 (Homo sapiens), O00482 | inhibition, % at 3.6 µM;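 active means inhibition above the mean inhibition of all tested compounds plus 3 SD, cut at about 73% in these data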
SRC1 inh: SRC1 coactivator transcriptional activity inhibitors, primary screen, cell-based, luminescence; inhibition, % at 3.6 µM; AID 588354, 2011; Nuclear receptor coactivator 1 (Homo sapiens), Q15788; actives 0.12% (n = 360,000); HEK293 GAL4-SRC1 luciferase reporter;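 active means inhibition above the campaign mean plus 3 SD, with each screening campaign given its own cutoff, cut at about 60% in these data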
SRC2 inh: inhibition of GAL4-SRC2 driven luciferase reporter, primary screen, SRC2 inhibitor project, cell-based, luminescence; actives 0.17% (n = 370,000); HEK293 GAL4-SRC2 luciferase reporter; Nuclear receptor coactivator 2 (Homo sapiens), Q15596; inhibition, % at 9 µM;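 active means inhibition above the mean inhibition of all tested compounds plus 3 SD, set per campaign, cut at about 52% in these data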
SRC3 inh: SRC3 coactivator transcriptional activity inhibitors, primary screen, cell-based, luminescence | HEK293 GAL4-SRC3 luciferase reporter | inhibition, % at 3.6 µM | actives 0.17% (n = 360,000) | AID 588352, 2011;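 active means inhibition above a per-campaign cutoff, the mean of all compounds plus 3 SD, cut at about 60% in these data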;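 further: higher means less SRC3-driven luciferase light from the GAL4 reporter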
Target sequence (Q9Y6Q9 whole entry, looked up, the tested form may be a part): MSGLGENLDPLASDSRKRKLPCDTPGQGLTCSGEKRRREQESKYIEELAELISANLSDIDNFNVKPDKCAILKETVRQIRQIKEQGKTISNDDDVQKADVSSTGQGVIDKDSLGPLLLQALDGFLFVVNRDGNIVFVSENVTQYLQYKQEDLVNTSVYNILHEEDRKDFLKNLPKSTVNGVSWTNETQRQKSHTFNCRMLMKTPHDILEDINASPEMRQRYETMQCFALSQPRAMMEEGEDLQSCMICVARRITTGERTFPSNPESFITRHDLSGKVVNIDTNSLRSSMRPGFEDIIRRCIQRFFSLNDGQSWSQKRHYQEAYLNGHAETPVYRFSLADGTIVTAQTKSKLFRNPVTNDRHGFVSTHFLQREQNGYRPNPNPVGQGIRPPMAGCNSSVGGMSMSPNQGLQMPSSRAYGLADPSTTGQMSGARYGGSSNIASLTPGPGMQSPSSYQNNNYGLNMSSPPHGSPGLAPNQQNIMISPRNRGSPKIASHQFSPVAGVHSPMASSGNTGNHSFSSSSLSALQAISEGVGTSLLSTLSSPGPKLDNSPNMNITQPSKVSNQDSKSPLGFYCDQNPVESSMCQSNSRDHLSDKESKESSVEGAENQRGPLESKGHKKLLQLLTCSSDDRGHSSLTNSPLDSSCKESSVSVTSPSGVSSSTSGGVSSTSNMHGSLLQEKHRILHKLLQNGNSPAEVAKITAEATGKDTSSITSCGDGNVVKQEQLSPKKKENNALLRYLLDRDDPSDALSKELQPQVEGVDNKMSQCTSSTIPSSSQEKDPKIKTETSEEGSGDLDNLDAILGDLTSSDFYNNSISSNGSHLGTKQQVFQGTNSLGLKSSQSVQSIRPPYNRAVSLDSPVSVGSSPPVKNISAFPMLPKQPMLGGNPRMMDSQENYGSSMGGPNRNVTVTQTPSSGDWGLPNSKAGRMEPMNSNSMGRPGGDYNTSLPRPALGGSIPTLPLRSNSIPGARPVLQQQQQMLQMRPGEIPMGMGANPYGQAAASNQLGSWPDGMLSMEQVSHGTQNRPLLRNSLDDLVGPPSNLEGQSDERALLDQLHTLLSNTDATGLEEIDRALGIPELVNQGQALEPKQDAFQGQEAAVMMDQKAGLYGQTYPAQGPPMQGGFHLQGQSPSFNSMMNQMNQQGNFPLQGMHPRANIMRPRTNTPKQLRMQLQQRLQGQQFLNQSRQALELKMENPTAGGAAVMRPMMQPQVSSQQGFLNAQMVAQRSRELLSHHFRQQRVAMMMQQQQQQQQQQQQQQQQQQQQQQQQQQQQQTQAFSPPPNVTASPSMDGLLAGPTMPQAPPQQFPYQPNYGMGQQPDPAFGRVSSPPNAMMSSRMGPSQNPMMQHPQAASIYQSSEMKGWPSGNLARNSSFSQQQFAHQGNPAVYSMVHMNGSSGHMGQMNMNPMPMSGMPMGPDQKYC
LGR2 inh: inhibitors of bursicon-induced LGR2 CRE-luciferase signal, primary screen, cell-based, HEK293, CRE-luciferase reporter, bursicon stimulation; Drosophila bursicon receptor LGR2 (rickets); bursicon-stimulated, 4 h; inhibition, % at 9.99 µM; actives 0.35% (n = 380,000); AID 720647, 2013;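 active means drop in luminescence signal, shown as inhibition above about 50% in the replicate tests, limit read from the data, passing the limit was not always enough; inconclusive means probably only some replicates passing the limit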;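 further: agonist challenge used bursicon conditioned medium at about half maximal strength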
Of the large screens only hits and unclear results are named; the others gave an inactive call.

COc1ccccc1C(=O)O/N=C(\N)c1ccccn1	LGR2 inh inconclusive
CCc1ccc(/C=C2/SC(=S)N(CCC(=O)NCCCN3CCOCC3)C2=O)cc1	none
C[C@@H]1CN([C@H](C)CO)C(=O)Cc2cc(NC(=O)Cc3cn(C)c4ccccc34)ccc2O[C@H]1CN(C)Cc1ccc(C(F)(F)F)cc1	none (no result: NR5A2 inv ag, SRC1 inh, SRC2 inh, SRC3 inh)
COc1cccc(-c2nc(-c3ccccc3)no2)c1	none (no result: LGR2 inh)
Cc1ccc(C(=O)N/N=C/c2c(O)ccc3ccccc23)cn1	NR5A2 inv ag 87, SRC1 inh 68, SRC3 inh 74
Cc1cnc(C=NNC(N)=S)c2cccc(N)c12	none
CC[C@H]1CN2CCc3cc(OC)c(OC)cc3C2C[C@@H]1C[C@H]1NCCc2cc(OC)c(OC)cc21 (stereo partly specified)	NR5A2 inv ag 104, SRC1 inh 96, SRC2 inh 70, SRC3 inh 95, LGR2 inh 103
COc1ccc(S(=O)(=O)N(C)C[C@H]2OCCCC[C@@H](C)Oc3ccc(NS(=O)(=O)c4ccccc4)cc3C(=O)N([C@@H](C)CO)C[C@H]2C)cc1	none (no result: NR5A2 inv ag, SRC1 inh, SRC2 inh, SRC3 inh)
NC(=S)NN=Cc1nccc2c(C(F)(F)C(F)(F)C(F)(F)F)cccc12	NR5A2 inv ag 97, SRC1 inh 92, SRC3 inh 93
O=C(N/N=C/c1cc(Cl)ccc1O)c1ccc(Br)cc1	SRC3 inh 66
COc1ccc(C(=O)O/N=C(\N)c2ccccn2)cc1	LGR2 inh 103
CC(=O)Oc1ccc(-c2nc3ccccc3c(=O)o2)cc1	none
CC(=O)N(C)c1ccc(N=Nc2ccc3ncccc3c2)cc1	LGR2 inh 66
CCN1CCN(/C=N/c2nc3c(s2)CCCC3)CC1	LGR2 inh 80
C[C@@H]1CCCCO[C@@H](CN(C)C(=O)c2ccccc2)[C@@H](C)CN([C@@H](C)CO)C(=O)c2cc(NC(=O)Nc3ccc4c(c3)OCO4)ccc2O1	none (no result: NR5A2 inv ag, SRC1 inh, SRC2 inh, SRC3 inh)
CCOc1ccc(/C=C2\SC(=S)N(CCCC(=O)NCCCN3CCOCC3)C2=O)cc1	SRC2 inh 84
N/C(=N\OC(=O)c1ccc(Cl)cc1)c1[nH]ncc1Br	LGR2 inh 61
O=C(C1CCCC1)N1CC2(C1)[C@@H](c1ccccc1)[C@H](CO)N2C(=O)CC1CC1	none (no result: NR5A2 inv ag, SRC1 inh, SRC2 inh, SRC3 inh)
O=C(O)C[C@@H]1CC[C@H](NC(=O)c2ccccc2F)[C@@H](CO)O1	none (no result: NR5A2 inv ag, SRC1 inh, SRC2 inh, SRC3 inh)
C(=C\c1ccccn1)/c1ccncc1	none
CCc1n[n+](CC(=O)c2ccccc2)c(N)s1	LGR2 inh 81
CN(C)CC(=O)Nc1ccc2c(c1)[C@@H]1C[C@@H](CC(=O)N3CCOCC3)O[C@@H](CO)[C@@H]1O2	none (no result: NR5A2 inv ag, SRC1 inh, SRC2 inh, SRC3 inh)
COC(=O)c1c(-c2ccc(OC)cc2)sc2cc3c(cc12)OCO3	none
CCc1ccc(/C=C2\SC(=S)N(CCCC(=O)NCCCN3CCOCC3)C2=O)cc1	SRC2 inh 89
O=C(Cc1ccncc1)NCC[C@@H]1CC[C@H](NC(=O)C2CCCCC2)[C@H](CO)O1	none (no result: NR5A2 inv ag, SRC1 inh, SRC2 inh, SRC3 inh)
CC=Cc1ccc2n(c1=O)C[C@H]1[C@H](CO)[C@@H](C(=O)NC3CCCC3)N(CCC)[C@@H]21 (mixture of isomers)	none (no result: NR5A2 inv ag, SRC1 inh, SRC2 inh, SRC3 inh)
Cc1c(CC(=O)N[C@@H](CCCNC(N)=O)C(=O)O)c(=O)oc2cc3oc4c(c3cc12)CCCC4	none
Cc1ccc(-c2cc3c(nn2)-c2ccccc2C3=O)cc1	LGR2 inh 92
C/C=C/c1ccc([C@H]2[C@H](CO)N(C(=O)c3cnccn3)C23CN(C(=O)C2CC2)C3)cc1	none (no result: NR5A2 inv ag, SRC1 inh, SRC2 inh, SRC3 inh)
CCCNC(=O)Nc1ccc2c(c1)C(=O)N(C)C[C@H](OC)[C@@H](C)CN(Cc1ccc(-c3ccccn3)cc1)[C@@H](C)CO2	none (no result: NR5A2 inv ag, SRC1 inh, SRC2 inh, SRC3 inh)
O=C1c2ccccc2-c2nnc(-c3ccc(F)cc3)cc21	LGR2 inh 51
CC(=O)Oc1ccc(/C=C/c2nc3ccccc3c(=O)o2)cc1	LGR2 inh 59
C[C@@H]1CN([C@H](C)CO)C(=O)c2cc(C#CCN(C)C)cnc2O[C@H]1CN(C)Cc1cccc(C(=O)O)c1	none (no result: NR5A2 inv ag, SRC1 inh, SRC2 inh, SRC3 inh)
CN1c2ccc(C#Cc3cccnc3)cc2[C@@H]2[C@@H](CCN2C(=O)C2CC2)[C@H]1CO	none (no result: NR5A2 inv ag, SRC1 inh, SRC2 inh, SRC3 inh)
O=C(C[C@@H]1C=C[C@H](NS(=O)(=O)c2ccccc2)[C@@H](CO)O1)N1CCC(Cc2ccccc2)CC1	none (no result: NR5A2 inv ag, SRC1 inh, SRC2 inh, SRC3 inh)
O=C(c1ccc(S(=O)(=O)c2cccc(Cl)c2)c([N+](=O)[O-])c1)N1CCN(c2ccccn2)CC1	LGR2 inh 59
CCCCCCCCC[n+]1cccc2c3ccccc3ccc21	NR5A2 inv ag 96, SRC3 inh 71 (no result: SRC2 inh, LGR2 inh)
COc1ccc(-c2cc(-c3ccccc3)no2)cc1	LGR2 inh 78
Cc1cc(C(=O)COC(=O)c2cccn2C)c(C)n1Cc1ccco1	LGR2 inh 53
Cc1c(CCC(=O)NCCCCCC(=O)O)c(=O)oc2c(C)c3oc4c(c3cc12)CCCC4	none
O=C(CCCN1C(=O)/C(=C/c2ccccc2Cl)SC1=S)NNC(=O)c1ccncc1	SRC2 inh 58
N/C(=N\OC(=O)c1ccc(Cl)cc1)c1ccccn1	LGR2 inh 90
COc1cccc(-c2nc(-c3ccccn3)no2)c1	SRC2 inh 58 (no result: NR5A2 inv ag, SRC1 inh, SRC3 inh, LGR2 inh)
C(/C=C/c1ccccn1)=C\c1ccccc1	LGR2 inh 76
O=C(N/N=C/c1c(O)ccc2ccccc12)c1ccc(Br)o1	none
COCC(=O)N1C[C@H](C)[C@@H](OC)CN(C)C(=O)c2cc(NC(=O)c3cc(C)on3)ccc2OC[C@H]1C	none (no result: NR5A2 inv ag, SRC1 inh, SRC2 inh, SRC3 inh)
Cc1oc2c(c1C(=O)c1ccccc1)C(=O)C(=O)c1ccccc1-2	SRC2 inh 63 (no result: LGR2 inh)
O=C(CCCN1C(=O)/C(=C/c2ccccc2Cl)SC1=S)NNC(=O)c1ccccc1Cl	SRC2 inh 83
O=C(N/N=C/c1c(O)ccc2ccccc12)c1cccnc1	NR5A2 inv ag 92, SRC3 inh 77
O=C1c2ccccc2OC2(C=Cc3ccccc3O2)N1Cc1ccccc1 (stereo unspecified)	none
Cc1cc(-c2nc3cc(F)ccc3s2)ccc1N	LGR2 inh 64
CCCCCCCCn1c2c(c(=N)c3ccccc31)CCC2	NR5A2 inv ag 84, SRC3 inh 78, LGR2 inh inconclusive
COc1ccc(N(C)C(=O)Nc2ccc3nsnc3c2)cc1	none
Cc1cc2c(c(/C=C/C(=O)c3ccccc3)c1)OC1(C=C2)Oc2ccccc2C(=O)N1C (stereo unspecified)	LGR2 inh 50
CCCCCCCCCn1c2c(c(=N)c3c1CCC3)CCCC2	NR5A2 inv ag 89, SRC3 inh 81 (no result: SRC2 inh, LGR2 inh)
COC(=O)C(C(=O)OC)C(CC(=O)c1ccc(C)cc1)c1cc(OC)c(OC)c(OC)c1 (stereo unspecified)	none
CN(C)C(=O)C[C@H]1CC[C@H]2[C@@H](COc3ccc(NC(=O)c4cnccn4)cc3C(=O)N2C)O1	none (no result: NR5A2 inv ag, SRC1 inh, SRC2 inh, SRC3 inh)
CN(C)CC#Cc1ccc([C@@H]2[C@H]3CN(C(=O)Cc4cccnc4)CC(=O)N3[C@H]2CO)cc1	none (no result: NR5A2 inv ag, SRC1 inh, SRC2 inh, SRC3 inh)
CCCCCn1c2c(c(=N)c3ccccc31)CCC2	none
CC(C)N(C(=O)Nc1ccc2nsnc2c1)C(C)C	LGR2 inh 82 (no result: NR5A2 inv ag, SRC1 inh, SRC3 inh)
CCC(NC(=O)CCc1c(C)c2cc3c4c(oc3cc2oc1=O)CCCC4)C(=O)O (stereo unspecified)	SRC2 inh 65
